DT40 TDP1 CPT: growth inhibition of DT40 Tdp1-/-;hTDP1 cells with camptothecin (screen for TDP1 inhibitors); chicken DT40 Tdp1-/-;hTDP1 cells + 20 nM CPT, ATP luminescence, 48 h; Potency, µM (highest dose often 46.2 µM), hits mostly inhibitors; actives 12% (n = 420,000); AID 686979; note: nearly all actives have a fitted effect of over 55% in size
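Chicken DT40 Tdp1-/- cells stably complemented with human TDP1 were seeded at 400 cells/well in medium containing 20 nM camptothecin, exposed to pin-transferred compounds, and grown at 37 °C for at least 48 hr. Viability was read as ATP luminescence.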
LDHA inh: blocks human lactate dehydrogenase A; P00338; purified LDHA, NADH/diaphorase-resazurin fluorescence; active compounds read low; activity change, % (values are at about 110 or 230 µM); actives 0.15% (n = 480,000); in the data active = activity change below about -30%; inconclusive = mostly about -25% to -30%
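Enzyme activity of human lactate dehydrogenase 5 (2 nM; 0.06 mM NADH, 0.2 mM pyruvate, 5 min, RT) is measured via a resazurin/diaphorase fluorescence readout of residual NADH.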
RORgamma inh: blocks mouse ROR gamma transcriptional activity. P51450. Drosophila S2 Gal4-RORgamma UAS-luciferase reporter, 20 h. Potency, µM (series often up to 53.6 µM), usual class: inhibitors. actives 5.4% (n = 310,000); note: nearly all actives have a fitted effect of over 60% in size
Target sequence (P51450 whole entry, looked up, the tested form may be a part): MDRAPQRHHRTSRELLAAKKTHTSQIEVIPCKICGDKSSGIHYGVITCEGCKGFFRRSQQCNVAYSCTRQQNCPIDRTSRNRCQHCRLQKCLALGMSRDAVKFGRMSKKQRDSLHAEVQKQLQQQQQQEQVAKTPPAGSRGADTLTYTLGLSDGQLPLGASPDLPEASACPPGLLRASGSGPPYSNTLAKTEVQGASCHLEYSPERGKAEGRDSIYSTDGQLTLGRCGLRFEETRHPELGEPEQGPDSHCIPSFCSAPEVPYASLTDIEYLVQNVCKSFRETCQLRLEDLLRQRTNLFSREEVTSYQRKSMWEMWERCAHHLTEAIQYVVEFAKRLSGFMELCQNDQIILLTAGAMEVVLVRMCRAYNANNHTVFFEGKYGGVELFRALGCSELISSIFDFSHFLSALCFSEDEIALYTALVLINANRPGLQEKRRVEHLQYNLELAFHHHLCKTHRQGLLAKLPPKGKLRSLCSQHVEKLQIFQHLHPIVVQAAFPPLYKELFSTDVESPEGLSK
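Compounds are pin-transferred onto Drosophila Schneider cells expressing a copper-inducible Gal4–ROR gamma transactivation domain fusion. After 1 hr, copper sulfate is added to 700 uM final; luciferase is read 20 hr later.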
IL1B secr inh: inflammasome signaling inhibition, IL-1 beta readout. THP-1 LPS/ATP IL-1B secretion, AlphaLISA, 16 h; active compounds read low. activity change, % at 57.5 µM. actives 4.7% (n = 360,000). AID 743279; in the data active = activity change below about -50%; inconclusive = mostly about -30% to -49%
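Secreted IL-1B measured by AlphaLISA bead assay after 16 h compound exposure of THP-1 cells; compounds (final up to 57.5 uM) added 1 h before LPS (250 ng/mL) and ATP (1.25 mM) stimulation; lower signal means less secretion.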
VP16 counter: inhibits Gal4-VP16 luciferase reporter, ROR gamma counter-screen. Drosophila S2 Gal4-VP16 UAS-luciferase, luminescence, 20 h. Potency, µM (highest dose often 53.6 µM), hits mostly inhibitors. actives 3.5% (n = 310,000). AID 2546;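 note: Gal4-VP16 expression switched on by copper sulfate through the metallothionein promoter; nearly all actives have a fitted effect of over 50% in size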
DT40 TDP1 no CPT: qHTS for Inhibitors of human tyrosyl-DNA phosphodiesterase 1 (TDP1): qHTS in cells in absence of CPT; DT40 Tdp1-/- hTDP1 cells, no CPT, ATP luminescence, 48 h; Potency, µM (titrated, usually from 46.2 µM), most hits filed as inhibitors; actives 15% (n = 420,000); AID 686978, 2013; note: nearly all actives have a fitted effect of over 55% in size
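Compound effects on proliferation are scored in DT40 Tdp1-/-;hTDP1 cells in the absence of CPT. ATP levels (CellTiter-Glo luminescence) are recorded after a ≥48 hr, 37 °C incubation.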
Numbers stand for hits; – = inactive; ? = inconclusive; · = no result shown; [ ] = dose if it differs, or a comment. This is a sample that favours compounds with a hit; in the whole collection about 18% have one here. Unless noted, calls come from the whole dose curve; as a rule, active = well fitted curve in the direction sought with a large enough effect; inconclusive = small, poorly fitted or top-dose-only effect, or another doubt; inactive = no such curve, though single readings can be large; an effect the other way counts as inactive or inconclusive.

SMILES	DT40 TDP1 CPT	LDHA inh	RORgamma inh	IL1B secr inh	VP16 counter	DT40 TDP1 no CPT
Cc1cc(NC(=O)OC2CCCCC2)ccc1[N+](=O)[O-]	–	–	–	-51	?	?
Cc1nc2sc3c(c2c(=N)n1N)CC(C)(C)OC3	–	–	–	–	–	–
CCN1CCN(c2cc(C)c3cc(NC(=O)c4ccc(OC)c(OC)c4)ccc3n2)CC1	15µM	–	–	–	–	16µM
N#C/C(=C\c1ccc(O)cc1)C(=O)NCc1cccc(Cl)c1	–	–	–	–	–	–
COc1cc(CNC(c2ccccc2)c2ccccc2)cc(OC)c1	·	–	·	·	·	·
CCc1ccc(CNC(=O)CCCN2C(=O)c3cccnc3Oc3ccc(Cl)cc32)cc1	20.6µM	–	·	·	·	18.4µM
O=C(CCc1ccc(F)cc1)Nc1ccccc1-c1ccccc1	·	–	·	·	·	·
CCc1nc(NCC2CCCO2)c(C#N)c2c1CCCC2 (stereo not drawn)	·	–	·	·	·	·
O=[N+]([O-])c1cccc(-c2cc3ccccc3[nH]2)c1	–	–	–	–	?	–
O=C(c1[nH]ncc1-c1cccc(Br)c1)C1CO1 (stereo not drawn)	1.6µM	–	?	-96	?	1.8µM
O=C(NCCOc1ccccc1F)c1cc([N+](=O)[O-])ccc1N1CCOCC1	5.2µM	–	–	–	–	3.7µM
S=C(NCCc1ccccc1)N/N=C/c1cccc(Br)c1	·	–	·	·	·	·
O=C(NCCCc1nc2ccccc2n1Cc1ccccc1)C1CCCCC1	18µM	–	·	·	·	16µM
Cc1ccc(C(C)C)c(OCC(=O)N2CCC(c3nc4ccccc4o3)CC2)c1	?	–	·	·	·	15µM
CCOC(=O)C1=C(COc2ccccc2)NC(=O)NC1c1cccc([N+](=O)[O-])c1 (stereo not drawn)	–	–	–	?	–	–
Cc1nn(Cc2ccc(Cl)cc2)c(C)c1NC(=O)CSc1n[nH]c(C)c1[N+](=O)[O-]	26µM	–	–	–	–	21µM
O=C(Nc1ccon1)c1cc(-c2ccccc2)nc2ccccc12	–	–	?	–	?	?
CCOC(=O)C1(C)NC(c2cccs2)C2C(=O)N(c3ccc(OC)cc3)C(=O)C21 (stereo not drawn)	10.3µM	–	–	–	–	18.4µM
Cc1cc(NC(=S)NCCc2ccccc2)ccc1Br	·	–	·	·	·	·
COc1cccc(N2CCN(C(=O)c3[nH]c(C)c(C(C)=O)c3C)CC2)c1	5.6µM	–	–	–	–	4.5µM
Cc1cccc(N2CCN(C(=O)c3cccn3-c3nnc(N4CCCCC4)s3)CC2)c1C	23µM	–	·	·	·	23µM
CCOC(=O)c1cc(-c2ccccc2)n(CCC(=O)NCCc2cccc(C)c2)c1C	16.4µM	–	·	·	·	?
CCOc1ncccc1C(=O)N1CCN(S(=O)(=O)c2ccc3ccccc3c2)CC1	23µM	–	–	–	–	?
CCOC(=O)C(=Cc1c[nH]c2ccccc12)C(=O)OCC	·	–	·	·	·	·
COc1ccc(CNC(=O)C(C)n2nc(C)c3c(C)n(-c4ccc(C)cc4)nc3c2=O)cc1 (stereo not drawn)	18.4µM	–	–	–	–	?
SMILES	DT40 TDP1 CPT	LDHA inh	RORgamma inh	IL1B secr inh	VP16 counter	DT40 TDP1 no CPT
CC1CCC(C#N)(N(C)C(=O)CN(C)CC(=O)Nc2cccc(F)c2)CC1 (stereo not drawn)	·	–	·	·	·	·
CC(=O)NCCc1nc2ccccc2n1CCOc1ccccc1	–	–	–	–	–	–
Cc1ccc(-c2cc(C(=O)NN=C3CCCC3)c3ccccc3n2)s1	·	–	·	·	·	·
C=C(C)Cn1c(CCCNC(=O)C(C)(C)C)nc2ccccc21	16µM	–	?	–	–	23µM
CN(C)CCCNC(=O)c1cc2cc(Cl)ccc2[nH]1	·	–	·	·	·	·
CCOC(=O)C1CCN(c2cc3c(cc2NC(=O)c2ccc(Cl)cc2)n(C)c(=O)n3C)CC1	8.2µM	–	·	·	·	2.6µM
